# Source: PubChem BioAssay AID588342 (National Center for Advancing Translational Sciences (NCATS), 2011)
# Hit rate of the full screen: of about 360,000 compounds, about 25,000 (6.9%) were called active. Roughly 9% stayed inconclusive and do not appear here. The full list was thinned out, with actives kept by preference. Unmarked numbers belong to inactive results. Calls follow the shape of the dose curve; as a rule, active = well fitted inhibition curve with a large enough effect; inconclusive = small, poorly fitted or top-dose-only effect; inactive = flat fitted curve, though single readings scatter.
# Target: Luciferin 4-monooxygenase (Photinus pyralis) (UniProt P08659)
# Sequence (P08659 whole entry, looked up): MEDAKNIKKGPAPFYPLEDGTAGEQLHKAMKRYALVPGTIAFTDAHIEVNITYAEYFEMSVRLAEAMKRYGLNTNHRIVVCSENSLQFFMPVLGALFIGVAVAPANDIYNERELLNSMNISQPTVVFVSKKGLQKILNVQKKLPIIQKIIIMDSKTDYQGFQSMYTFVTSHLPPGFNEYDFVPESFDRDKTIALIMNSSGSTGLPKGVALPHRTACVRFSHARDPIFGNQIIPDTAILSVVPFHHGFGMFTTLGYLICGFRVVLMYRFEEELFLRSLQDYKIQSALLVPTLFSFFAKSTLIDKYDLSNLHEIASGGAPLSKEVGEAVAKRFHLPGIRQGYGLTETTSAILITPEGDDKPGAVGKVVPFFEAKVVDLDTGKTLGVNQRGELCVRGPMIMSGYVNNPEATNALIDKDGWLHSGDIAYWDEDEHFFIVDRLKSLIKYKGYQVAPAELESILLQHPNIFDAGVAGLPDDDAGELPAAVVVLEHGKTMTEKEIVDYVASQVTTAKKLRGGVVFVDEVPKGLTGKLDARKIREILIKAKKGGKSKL
# Experiment: qHTS profiling assay for firefly luciferase inhibitor/activator using purifed enzyme and Km concentrations of substrates (counterscreen for miR-21 project); also: nearly all actives have a fitted effect of over 55% in size;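 as to activity change, negative = inhibition: plate controls were vehicle for no effect and reference inhibitor for full effect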
# Conditions: purified FLuc, luminescence inhibition; series mostly up to 57.5 µM; activity change, negative = inhibition: at the top concentration
# Procedure, shortened: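 Biochemical qHTS of compounds, final roughly 60 µM downward over six points, against 10 nM purified firefly luciferase using Km concentrations of substrates (10 uM D-luciferin, 10 uM ATP) in Tris acetate pH 7.5 buffer; luminescence output.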
# Potency is read from the fitted curve at half-maximal effect.
Structure (SMILES),"activity change, negative = inhibition",Potency
CCC(=O)Nc1ccc2nc(SCC(=O)N3CCc4ccccc43)sc2c1,-6.93%,–
COCCN(Cc1ccccc1)C(=O)Cc1ccc(S(=O)(=O)N2CCOCC2)s1,-2.29%,–
Cc1nc(N2CCOCC2)c2c(C(=O)NCc3cccc(Cl)c3)c(C)oc2n1,-2.72%,–
Cc1ccc(CNC(=O)CC(NC(=O)c2ccccc2)c2ccccc2)cc1 (stereo unspecified),6.17%,–
CCOc1ccc(CCNC(=O)COC(=O)c2ccc(F)c(S(=O)(=O)N3CCOCC3)c2)cc1OCC,0.0182%,–
CC(=O)N1CCN(C(=O)Nc2cccc(C(F)(F)F)c2)CC1,-0.34%,–
COc1ccc(N2C(=O)CS(=O)(=O)C23C(=O)N(Cc2ccc(C)cc2)c2ccccc23)cc1Cl (stereo unspecified),5.02%,–
CC(C)(C)NC(=O)NC(=O)COC(=O)CCC1CCCCC1,2.91%,–
CN1CCN(c2ccc(NC(=O)c3ccc4c(c3)OCCO4)cc2Cl)CC1,–,4.78 µM (active)
CC(NC(=O)CN(C)S(=O)(=O)c1ccc(F)cc1)C1CC2CCC1C2 (stereo unspecified),6.14%,–
Cc1ccc(NC(=O)c2cn3c4c(ccc(Cl)c4c2=O)OC(C)C3)cc1C (stereo unspecified),0.799%,–
Cc1ccc(S(=O)(=O)N2CCOCC2)cc1NC(=O)CSc1nnc(N)s1,2.58%,–
CCCCN1C(=O)CC(N2CCOCC2)C1=O (stereo unspecified),-0.0203%,–
CCC(Oc1ccccc1C)C(=O)Nc1ccc(S(=O)(=O)Nc2cc(C)on2)cc1 (stereo unspecified),1.08%,–
Cc1ccnc(SCC(N)=O)n1,-2.98%,–
COc1cccc(NC(=O)N2C3CCCC2CC(NC(C)=O)C3)c1 (stereo unspecified),0.0264%,–
Cc1ccccc1CSc1nnc(-c2ccccc2)c(=O)[nH]1,–,19 µM (active)
S=c1[nH]nc(-c2cc(-c3ccccc3)n[nH]2)n1/N=C/c1c2ccccc2cc2ccccc12,-14.2%,–
COc1cc(/C=N\Nc2nc(-c3cccs3)c(NC(C)=O)s2)ccc1O,–,7.57 µM (active)
CCOC(=O)c1c(C)[nH]c(C2=NNC(=NC(C)COC)SC2)c1C (stereo unspecified),–,8.49 µM (active)
CC1CCCN(c2ccc(C(=O)NCCc3ccccc3)cn2)C1 (stereo unspecified),–,7.57 µM (active)
O=C(CSc1cccc[n+]1[O-])c1ccc(-c2ccccc2)cc1,–,19 µM (active)

Structure (SMILES),"activity change, negative = inhibition",Potency
O=C(Cc1c(F)cccc1Cl)Nc1ccc(-n2cnnn2)cc1,2.75%,–
COc1ccccc1NC(=O)C1=C(C)NC(=O)NC1c1ccc(C)s1 (stereo unspecified),-1.32%,–
Cc1cc(C(=O)OCC(=O)Nc2nccs2)c2ccccc2n1,1.32%,–
O=C(Nc1ccc(S(=O)(=O)N2CCC(c3nc4ccccc4s3)CC2)cc1)c1ccccc1F,3.7%,–
NC(=O)c1ccc(NC(=O)COC(=O)c2ccc([N+](=O)[O-])cc2)cc1,-0.303%,–
O=C(c1c(Cl)nc2sccn12)N1CCCc2ccccc21,-3%,–
Cc1nc(N2CCCCC2)sc1C=O,4.38%,–
COc1ccc(Nc2ncc(C(=O)Nc3cc(C)ccc3OC)c3ccccc23)cc1,7.13%,–
COc1ccc(S(=O)(=O)c2c(Nc3ccc(C)cc3)sc(C(=O)c3ccc(C)cc3)c2N)cc1,-0.422%,–
CCc1ccc2oc(-c3ccc(N)cc3)nc2c1,–,0.19 µM (active)
C[C@H](NC(=O)c1ccccc1Cl)C(=O)OCC(=O)N1CCN(c2ccccc2)CC1,1.68%,–
Cc1ccc(OCC(=O)NCCCNC(=O)c2cccnc2)cc1C,-0.246%,–
CCCCc1ccc(NC(=S)NCCCN2CCOCC2)cc1,-1.41%,–
Cc1ccc(NC(=O)CSCC(=O)Nc2sccc2C#N)cc1,9.39%,–
Cc1ccccc1C(=O)Nc1ccccc1NC(=O)c1ccccc1C,-0.392%,–
COc1cccc(C(=O)Nc2ccc(N3CCN(C(=O)c4ccco4)CC3)cc2)c1,-3%,–
Fc1cccc(Cc2noc(CN3CCN(c4cnccn4)CC3)n2)c1,2.61%,–
O=C(c1c(Cl)cccc1Cl)N1CCN(c2cccc3[nH]ccc23)CC1,-2.83%,–
CCC(NC(=O)c1ccccc1NC(=O)c1ccccc1)C(=O)NNC(=O)CSc1nc2ccccc2o1 (stereo unspecified),-17.4%,–
CCc1nc2sc(C(=O)O)c(N)c2c2c1CCCC2,-2.9%,–
CCOC(OCC)c1ccc(/C=C\c2nccc(N)n2)cc1,–,8.49 µM (active)
Cc1cccc(Cn2c(CN3CCC(C(=O)NCc4ccccc4Cl)CC3)cc3ccccc32)c1,-0.0278%,–

Structure (SMILES),"activity change, negative = inhibition",Potency
COC(=O)c1cc(NC(=O)c2cnc(SC)nc2-c2ccccc2)cc(C(=O)OC)c1,0.653%,–
COc1ccc(-c2csc(Cc3nc(O)cs3)n2)cc1,–,2.69 µM (active)
N#Cc1ccc(OCC(=O)NC(=O)NC2CCS(=O)(=O)C2)cc1 (stereo unspecified),-1.14%,–
COc1ccc(S(=O)(=O)N2CCN(c3ccc(F)cc3)CC2)cc1-c1noc(C)n1,-4.3%,–
O=C(Cn1[nH]c(=O)c2ccccc2c1=O)Nc1cccc(-c2nnc3n2CCCCC3)c1,-0.0091%,–
O=C(CNC(=O)c1ccc(F)cc1)c1ccccc1,–,19 µM (active)
Cc1cc(CO)nn1-c1ccc([N+](=O)[O-])cc1,4.75%,–
CC(=O)c1ccc(OCCCC(=O)Nc2ccc(C)c(S(=O)(=O)N3CCOCC3)c2)cc1,-0.819%,–
COc1ccccc1C1CCN(C(=S)Nc2ccc(Br)cc2)CC1,-5.06%,–
COC(=O)c1ccccc1NC(=O)c1cnn(-c2ccc(F)cc2)c1-n1cccc1,-3.25%,–
Cc1ccc2nc(COc3cccc(NC(=O)c4ccccc4Cl)c3)cc(=O)n2c1,–,10.7 µM (active)
Cc1nc(-c2ccc([N+](=O)[O-])cc2)c(-c2ccccc2)o1,-0.124%,–
Cc1ccc(C(=O)COC(=O)c2cccc(N3C(=O)c4c(C)nc5ccccc5c4C3=O)c2)cc1C,–,2.69 µM (active)
O=C(Nc1cccnc1)c1noc2c1CCCCC2,–,7.57 µM (active)
COc1cc(/C=N\NC(=O)C2C(=O)NCC2c2ccccc2)cc(OC)c1O (stereo unspecified),5.59%,–
Cc1ccc(-n2ncc3c(=O)n(Cc4cccc(C(F)(F)F)c4)cnc32)cc1C,-6.53%,–
Cc1cc2n(n1)C(c1cc(C(C)(C)C)c(O)cc1O)Nc1ccccc1-2 (stereo unspecified),-15.3%,–
CCCOc1cccc(C(=O)Nc2ccccc2C(=O)N2CCN(C)CC2)c1,-1.36%,–
COc1cccc(N2CC(NC(=O)/C=C\c3ccccc3)CC2=O)c1 (stereo unspecified),1.08%,–
COc1ccc(OC)c(NC(=O)Cc2cccs2)c1,-4.29%,–
CCN(CC)C(CNC(=O)CSc1nnnn1-c1cccc(F)c1)c1ccco1 (stereo unspecified),-1.72%,–
CCOC(=O)c1c(N)n(-c2cccc(C)c2C)c2nc3ccccc3nc12,-3.45%,–
